# Assay results: PubChem BioAssay (EPA / NIEHS)
# “And” between values parts separate entries of the source, which are not always exact repeats. Equal entries are not always repeated. Results filed as inconclusive are left out. Some compounds were tested as several samples or in several runs, with calls that do not always agree. The source made the active and inactive calls. How the source made its calls: active means hit-call score of the fitted dose curve at least 0.9, where 1 is the maximum; inconclusive means response in the unintended direction; inactive means score below 0.9.
# Assays:
# [1] = ATG_XTT_Cytotoxicity: Cytotoxicity Assessment in the Attagene TRANS-FACTORIAL HepG2 Assay (AID 2283584);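 on AC50: XTT signal for cell number as viability in transfected HepG2 cells; cells exposed to compound for 24 h before reading; active means loss of viability signal versus DMSO baseline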
# Outline: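 24 h chemical exposure of reporter-transfected HepG2; XTT signal loss vs DMSO indicates cytotoxicity.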
# [2] = TOX21_p53_BLA_p2_viability: Viability Assessment in the Tox21 HCT-116 p53 Agonism Beta-lactamase Assay, Phase 2 (AID 2283591);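 further: compound exposure lasted 16 h at 37 °C; actives lower the ATP signal meaning cytotoxicity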
# Outline: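 HCT116 p53-bla cells, 4000/well, dosed after 5 h plating (217-fold dilution of DMSO stocks) and incubated 16 h at 37C. Viability taken as cellular ATP by CellTiter-Glo luminescence after 30 min RT; signal loss marks cytotoxicity.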
# [3] = target: Cellular tumor antigen p53 (Homo sapiens) (UniProt P04637); experiment: TOX21_p53_BLA_p2_ratio: Tox21 HCT-116 p53 Agonism Beta-lactamase Assay, Ratio, Phase 2 (AID 2283592)
# Outline: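 Human colon HCT116 cells with an inducible p53 beta-lactamase reporter are exposed to test chemicals for 16 h at 37C. Reporter induction is read as the 460/530 nm emission ratio after CCF4-AM loading, normalized to DMSO.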
# [4] = TOX21_p53_BLA_p3_viability: Viability Assessment in the Tox21 HCT-116 p53 Agonism Beta-lactamase Assay, Phase 3 (AID 2283593);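 further: cells exposed to compound for 16 h before reading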
# Outline: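 HCT116 cells, 4000/well, dosed 5 h after plating by pin transfer (217-fold dilution from DMSO stock) and incubated 16 h at 37C, 5% CO2. Viability read as ATP luminescence with CellTiter-Glo after 30 min at room temperature.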
# Cellular tumor antigen p53 (Homo sapiens), sequence (P04637 whole entry, looked up): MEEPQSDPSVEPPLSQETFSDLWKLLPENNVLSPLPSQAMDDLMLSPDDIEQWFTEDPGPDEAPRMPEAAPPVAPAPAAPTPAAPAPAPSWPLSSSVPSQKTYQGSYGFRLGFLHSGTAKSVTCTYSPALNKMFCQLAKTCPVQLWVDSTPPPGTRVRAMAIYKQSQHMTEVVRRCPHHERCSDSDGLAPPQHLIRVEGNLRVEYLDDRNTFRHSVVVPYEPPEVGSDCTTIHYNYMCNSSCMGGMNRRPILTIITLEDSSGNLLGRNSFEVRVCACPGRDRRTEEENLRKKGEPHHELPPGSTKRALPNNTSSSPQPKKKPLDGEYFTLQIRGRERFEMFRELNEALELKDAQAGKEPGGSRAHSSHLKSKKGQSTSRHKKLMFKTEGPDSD
smiles,measurement,setting,value
C=CC(=O)N(C)C,outcome,[1],inactive
ClC(Cl)=C(Cl)C(Cl)=C(Cl)Cl,outcome,[1],inactive
CC(C)CCCCCCOC(=O)c1ccccc1C(=O)OCCCCCCC(C)C,outcome,[1],inactive
same,outcome,[2],inactive
same,outcome,[3],inactive
CC(C)C1CCC(Cc2ccc(Cl)cc2)C1(O)Cn1cncn1 (centres undefined),AC50,[1],33.2 µM (active)
same,outcome,[1],inactive
same,AC50,[2],53.1 µM (active)
same,AC50,[3],67.8 µM (active)
same,AC50,[4],45.7 µM (active)
Fc1ccc(C2(Cn3cncn3)OC2c2ccccc2Cl)cc1 (centres undefined),outcome,[1],inactive
Oc1c(I)cc(I)cc1I,outcome,[1],inactive
Nc1ccc(Cl)cc1C(=O)c1ccccc1,outcome,[1],inactive
CCOP(=S)(OCC)Oc1ccc(S(C)=O)cc1 (centres undefined),outcome,[1],inactive
CC(=[OH+])/C=C(/C)[O-].CC(=[OH+])/C=C(/C)[O-].CC(=[OH+])/C=C(/C)[O-].[Fe],outcome,[1],inactive
C[C@@H](Oc1ccc(Cl)cc1Cl)C(=O)O,outcome,[1],inactive
CC1CN1P(=O)(N1CC1C)N1CC1C (centres undefined),outcome,[1],inactive
COc1ccc(C=O)cc1,outcome,[1],inactive
same,outcome,[2],inactive
same,outcome,[3],inactive
CC(=[OH+])/C=C(/C)[O-].CC(=[OH+])/C=C(/C)[O-].CC(=[OH+])/C=C(/C)[O-].[Al],outcome,[1],inactive
COS(=O)(=O)c1ccc(C)cc1,outcome,[1],inactive
COc1ccc(OC)c(C=O)c1,outcome,[1],inactive
Cc1cc(Cl)ccc1O[C@H](C)C(=O)O,outcome,[1],inactive
CC1(C)CCC(Cc2ccc(Cl)cc2)C1(O)Cn1cncn1 (centres undefined),outcome,[1],inactive
Nc1cccc(Cl)c1,outcome,[1],inactive
same,outcome,[2],inactive
same,outcome,[3],inactive
same,outcome,[4],inactive
Cc1ccccc1C(=O)Nc1cccc(OC(C)C)c1,outcome,[1],inactive
same,outcome,[2],inactive
same,outcome,[3],inactive
same,outcome,[4],inactive
CCC(C)c1cccc(C(C)CC)c1O (centres undefined),outcome,[1],inactive
same,outcome,[2],inactive
same,outcome,[3],inactive
same,outcome,[4],inactive
CCCCOCCOC(C)=O,outcome,[1],inactive
same,outcome,[2],inactive
same,outcome,[3],inactive
same,outcome,[4],inactive
N#Cc1ccccn1,outcome,[1],inactive
same,outcome,[2],inactive
same,outcome,[3],inactive
CC(Br)C(=O)O (centres undefined),outcome,[1],inactive
same,outcome,[2],inactive
same,outcome,[3],inactive
same,outcome,[4],inactive
COP(=S)(OC)Oc1ccc(S(=O)(=O)N(C)C)cc1,outcome,[1],inactive
same,outcome,[2],inactive
same,outcome,[3],inactive
same,outcome,[4],inactive
Cc1cc(=O)[nH]o1,outcome,[1],inactive
same,outcome,[2],inactive
same,outcome,[3],inactive
Nc1ccc(-c2ccc(N)c(Cl)c2)cc1Cl,outcome,[1],inactive
same,outcome,[2],inactive
same,AC50,[3],14.4 µM (active) and 13.7 µM (active) and 16.7 µM (active)
same,outcome,[4],inactive
C1CCC(NC2CCCCC2)CC1,outcome,[1],inactive
same,outcome,[2],inactive
same,outcome,[3],inactive
same,outcome,[4],inactive
Cl/C=C\C[N+]12CN3CN(CN(C3)C1)C2,outcome,[1],inactive
same,outcome,[2],inactive
same,outcome,[3],inactive
same,outcome,[4],inactive
C[C@H]1O[C@@H](O[C@H]2[C@@H](O)C[C@H](O[C@H]3[C@@H](O)C[C@H](O[C@H]4CC[C@@]5(C)[C@H](CC[C@@H]6[C@@H]5CC[C@]5(C)[C@@H](C7=CC(=O)OC7)CC[C@]65O)C4)O[C@@H]3C)O[C@@H]2C)C[C@H](O)[C@@H]1O,outcome,[1],inactive
same,AC50,[2],35.6 nM (active) and 51.1 nM (active)
same,outcome,[3],inactive
same,AC50,[4],30 nM (active) and 51.3 nM (active)
O=C/C=C/c1ccccc1,outcome,[1],inactive
same,outcome,[2],inactive
same,outcome,[3],inactive
same,outcome,[4],inactive
CCCCCCCCCl,outcome,[1],inactive
same,outcome,[2],inactive
same,outcome,[3],inactive
same,outcome,[4],inactive
Clc1nc(Cl)nc(Cl)n1,outcome,[1],inactive
same,outcome,[2],inactive
same,outcome,[3],inactive
same,outcome,[4],inactive
COc1cccc(C=O)c1,outcome,[1],inactive
same,outcome,[2],inactive
same,outcome,[3],inactive
same,outcome,[4],inactive
O=[N+]([O-])c1c(Cl)c(Cl)cc(Cl)c1Cl,outcome,[1],inactive
same,outcome,[2],inactive
same,outcome,[3],inactive
same,outcome,[4],inactive
C(=NC1CCCCC1)=NC1CCCCC1,outcome,[1],inactive
same,outcome,[2],inactive
same,outcome,[3],inactive
same,AC50,[4],17.7 µM (active) and 30.7 µM (active)
CCCCCCCCSC(=O)Oc1cc(Cl)nnc1-c1ccccc1,outcome,[1],inactive
same,outcome,[2],inactive
same,outcome,[3],inactive
same,AC50,[4],59.1 µM (active)
Clc1ccc(COC(Cn2ccnc2)c2ccc(Cl)cc2Cl)cc1 (centres undefined),outcome,[1],inactive
same,AC50,[2],64.8 µM (active) and 73 µM (active) and 33.7 µM (active)
same,AC50,[3],60.3 µM (active) and 33.3 µM (active) and 23.5 µM (active)
same,AC50,[4],72.9 µM (active) and 73.5 µM (active) and 23 µM (active)
Oc1ccc(-c2ccccc2)cc1,outcome,[1],inactive
same,outcome,[2],inactive
same,outcome,[3],inactive
same,outcome,[4],inactive
C[C@H]1CCCC(=O)CCC/C=C/c2cc(O)cc(O)c2C(=O)O1,outcome,[1],inactive
same,outcome,[2],inactive
same,AC50,[3],11.7 µM (active)
same,outcome,[3],inactive
same,outcome,[4],inactive
COP(=O)(OC)OC,outcome,[1],inactive
same,outcome,[2],inactive
same,outcome,[3],inactive
same,outcome,[4],inactive
CCNc1nc(NC(C)(C)C)nc(SC)n1,outcome,[1],inactive
same,outcome,[2],inactive
same,outcome,[3],inactive
same,outcome,[4],inactive
CC(C)OC(=O)Nc1ccccc1,outcome,[1],inactive
same,outcome,[2],inactive
same,outcome,[3],inactive
same,outcome,[4],inactive
COC(=O)c1sccc1S(=O)(=O)NC(=O)Nc1nc(C)nc(OC)n1,outcome,[1],inactive
same,outcome,[2],inactive
same,outcome,[3],inactive
same,outcome,[4],inactive
ClC1=C(Cl)[C@]2(Cl)[C@H]3[C@H]([C@H]4C=C[C@H]3C4)[C@@]1(Cl)C2(Cl)Cl,outcome,[1],inactive
same,outcome,[2],inactive
same,outcome,[3],inactive
same,outcome,[4],inactive
CC(C)c1cccc(C(C)C)c1O,outcome,[1],inactive
same,outcome,[2],inactive
same,outcome,[3],inactive
same,outcome,[4],inactive
COc1ccc(C=O)cc1OC,outcome,[1],inactive
same,outcome,[2],inactive
same,outcome,[3],inactive
same,outcome,[4],inactive
Clc1ccc(C2(Cn3cncn3)CC(Br)CO2)c(Cl)c1 (centres undefined),outcome,[1],inactive
same,outcome,[2],inactive
same,AC50,[3],69.2 µM (active)
same,outcome,[4],inactive
C=CC#N,outcome,[1],inactive
same,outcome,[2],inactive
same,outcome,[3],inactive
same,outcome,[4],inactive
CCOC(=O)/C=C(C)/C=C/C[C@@H](C)CCCC(C)C,outcome,[1],inactive
same,outcome,[2],inactive
same,outcome,[3],inactive
same,AC50,[4],58.3 µM (active)
BrCCBr,outcome,[1],inactive
same,outcome,[2],inactive
same,outcome,[3],inactive
same,outcome,[4],inactive
CC(=O)OC(c1ccccc1)C(Cl)(Cl)Cl (centres undefined),outcome,[1],inactive
same,outcome,[2],inactive
same,outcome,[3],inactive
same,outcome,[4],inactive
COc1cc2c(cc1OC)[C@@]13CCN4CC5=CCO[C@H]6CC(=O)N2[C@H]1[C@H]6[C@H]5C[C@H]43,outcome,[1],inactive
same,outcome,[2],inactive
same,outcome,[3],inactive
same,outcome,[4],inactive
CNC,outcome,[1],inactive
same,outcome,[2],inactive
same,outcome,[3],inactive
same,outcome,[4],inactive
Nc1ncc([N+](=O)[O-])s1,outcome,[1],inactive
same,outcome,[2],inactive
same,outcome,[3],inactive
same,outcome,[4],inactive
CCC[CH2][Sn]([CH2]CCC)([CH2]CCC)[O]C(=O)c1ccccc1,AC50,[1],0.906 µM (active)
same,AC50,[2],0.93 µM (active)
same,AC50,[3],23.9 µM (active)
same,AC50,[4],2.09 µM (active)
N#CN=C(N)N,outcome,[2],inactive
same,outcome,[3],inactive
CC(C)OC(=S)S,outcome,[2],inactive
same,outcome,[3],inactive
ClCCBr,outcome,[2],inactive
same,outcome,[3],inactive
same,outcome,[4],inactive
O=[N+]([O-])c1ccc2c3c(cccc13)CC2,outcome,[1],inactive
same,outcome,[3],inactive
same,outcome,[4],inactive
O=P(O)(O)CN(CP(=O)(O)O)CP(=O)(O)O,outcome,[1],inactive
same,outcome,[2],inactive
same,outcome,[4],inactive
